# Assay outcomes as filed in PubChem.
# Rab9 promoter act: Rab9 promoter activation | 2.8% of 320,000 active | Potency, µM (series often up to 9.22 µM), usual class: activators | AID 485297 | Huh7 Rab9 promoter-luciferase reporter, luminescence, 24 h; also: nearly all actives have a fitted effect of over 60% in size
#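 Rab9 promoter-driven luciferase in stably transfected Huh7 cells; 1500 cells/well rested 2 h, exposed to compound in DMSO for 24 h at 37 °C, 5% CO2. Luminescence read 10 min after adding luciferase reagent at ambient temperature.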
# NPC1 promoter act: activates the NPC1 promoter | Potency, µM (titrated, usually from 9.22 µM), usual class: activators | Huh7 NPC1 promoter luciferase reporter, 24 h | 2.4% of 320,000 active; also: nearly all actives have a fitted effect of over 60% in size
#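 Stable NPC1-promoter luciferase Huh7 line; cpd (DMSO) 24 h, 37 °C, 5% CO2; Amplite luciferase reagent 10 min RT; luminescence readout. qHTS format.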
# ELG1 genotox: genotoxicity induction in ELG1-luciferase HEK293T cells; HEK293T ELG1-luciferase reporter, luminescence, 16 h; Potency, µM (series often up to 46 µM), hits mostly activators; 1.3% of 330,000 active; AID 504466; also: nearly all actives have a fitted effect of over 60% in size
#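 ELG1-luciferase HEK293T cells, 2,000/well; compound pinned in; 16 hr, 37 °C, 5% CO2; ONE-Glo, 30 min RT; luminescence on CCD imager.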
# SMN2 splice up: increases expression of the SMN2 splice variant; Potency, µM (highest dose often 46.1 µM), usual class: activators; 2.8% of 210,000 active; HEK293 SMN2-luciferase splicing reporter, luminescence, 30-36 h; also: nearly all actives have a fitted effect of over 55% in size
#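 qHTS luciferase splicing reporter: luminescence rises when SMN2 exon 7 is included in transfected HEK293 cells. Compound exposure lasted 30-36 h at 37C, with 4.5 mM final sodium butyrate as control, followed by a ONE-Glo read.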
# FLuc counter: counter-screen for miR-21 project: firefly luciferase inhibitors or activators | 6.9% of 360,000 active | P08659 | Potency, µM (titrated, usually from 57.5 µM), hits mostly inhibitors | purified FLuc, Km substrates, luminescence inhibition; also: nearly all actives have a fitted effect of over 55% in size
# Target sequence (P08659 whole entry, looked up): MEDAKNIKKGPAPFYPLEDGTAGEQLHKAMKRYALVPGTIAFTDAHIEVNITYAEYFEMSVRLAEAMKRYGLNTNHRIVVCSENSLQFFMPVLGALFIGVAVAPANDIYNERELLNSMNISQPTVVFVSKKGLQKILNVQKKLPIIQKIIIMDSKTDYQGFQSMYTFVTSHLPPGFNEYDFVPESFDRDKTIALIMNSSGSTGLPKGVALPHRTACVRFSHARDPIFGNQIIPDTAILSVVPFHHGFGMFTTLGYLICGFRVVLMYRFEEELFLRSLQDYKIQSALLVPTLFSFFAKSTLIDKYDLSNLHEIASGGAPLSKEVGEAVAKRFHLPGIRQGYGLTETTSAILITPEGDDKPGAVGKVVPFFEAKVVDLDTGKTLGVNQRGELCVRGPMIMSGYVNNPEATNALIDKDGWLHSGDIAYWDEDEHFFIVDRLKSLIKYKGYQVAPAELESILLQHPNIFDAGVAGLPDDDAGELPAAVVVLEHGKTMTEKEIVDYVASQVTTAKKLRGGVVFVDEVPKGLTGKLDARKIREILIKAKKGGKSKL
#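 Purified P. pyralis luciferase (10nM final) with 10uM D-luciferin and 10uM ATP (Km levels) in 50mM Tris acetate pH 7.5, 10mM Mg acetate, 0.01% Tween-20, 0.05% BSA; qHTS 6-point titration, ~60 µM downward; luminescence read.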
# Numbers stand for hits; 0 = inactive; ? = inconclusive; - = no result shown. The list is not random: actives were taken first. Their share in the collection is about 7.4%. Calls follow the shape of the dose curve; as a rule, active = well fitted curve in the direction sought with a large enough effect; inconclusive = small, poorly fitted or top-dose-only effect, or another doubt; inactive = no such curve, though single readings can be large; an effect the other way counts as inactive or inconclusive.
SMILES,Rab9 promoter act,NPC1 promoter act,ELG1 genotox,SMN2 splice up,FLuc counter
c1ccc(CNc2nc3ccccc3[nH]2)cc1,?,0,?,?,6.7µM
O=C(NCCSc1ccc(Br)cc1)c1ccc2nc[nH]c2c1,0,0,0,-,0
Fc1ccc(/C=N\Nc2cccc(F)c2)cc1,0,0,0,-,13µM
COc1ccc(NC(=O)COC(=O)c2ccc3ccccc3n2)cc1,0,0,0,-,0
O=Cc1ccc(N2CCCC2)c([N+](=O)[O-])c1,0,0,0,0,0
CCN(CC)c1ccc(/C=N/NC(=O)c2ccc(Br)o2)cc1,3.16µM,2.24µM,?,11.2µM,3.01µM
Cc1ccc(/C=N/Nc2cc(C)nc(NCc3ccccc3)n2)cc1,0,0,0,-,10.7µM
Cc1ccn2cc(-c3cccc(S(=O)(=O)N4CCCCC4)c3)nc2c1,0,0,0,-,19µM
O=C(Cn1nnc(-c2cccc(C(F)(F)F)c2)n1)N1CCOCC1,0,0,0,0,0
O=C(CNC(=O)c1cccs1)N/N=C/c1c(F)cccc1Cl,0,0,?,-,21µM
Cc1c(N=C2C=C(Br)C(=O)C(Br)=C2)c(=O)n(-c2ccccc2)n1C,0,0,0,0,15µM
Cc1nn(-c2ccccc2)c2nc(C3CC3)cc(C(=O)Nc3ccccc3F)c12,-,-,-,-,0
Cc1cc(O)c(/C=N/OCc2ccc(Cl)cc2Cl)c(=O)o1,0,0,0,0,?
Cc1ccc(C(=O)Nc2ccc(S(=O)(=O)N3CCCC3)cc2)cc1,0,0,0,-,?
CCN(Cc1cc(OC)c(OC)c(OC)c1)C(=S)Nc1cccc(SC)c1,0,0,0,-,0
CS(=O)(=O)N1CCN(c2ccc(NC(=O)c3ccc(Br)o3)cc2)CC1,3.16µM,2.82µM,1.46µM,7.08µM,0
FC(F)(F)c1ccc(-c2csc(-c3ccno3)n2)cc1,0,0,0,-,27µM
CC(=O)Nc1cccc(NC(=O)c2ccc(Br)cc2)c1,?,0,0,0,24µM
O=C(c1ccc(COc2ccc(F)cc2)o1)n1cccn1,0,0,0,0,23.9µM
Fc1ccc(-c2noc3ncnc(NCc4ccc(Cl)cc4)c23)cc1,-,-,-,-,0
COCCn1c(C)cc(C(=O)CSc2nc3ccccc3c(=O)[nH]2)c1C,1.58µM,1.78µM,?,?,5.36µM
Cc1cccc(NC(=O)c2ccc(OCc3c(C)noc3C)cc2)n1,0,0,0,-,0
Cc1cccc(NS(=O)(=O)c2ccc(C)c(NS(=O)(=O)c3cccs3)c2)c1,0,0,0,-,0
COc1cccc(NC(=O)C2COc3ccccc3O2)c1 (stereo not given),0,?,?,-,27µM
COc1ccccc1OC(=O)CCc1nc2ccccc2s1,0,0,0,0,19µM
SMILES,Rab9 promoter act,NPC1 promoter act,ELG1 genotox,SMN2 splice up,FLuc counter
Cc1cc(C(=O)Nc2ccc(N3CCOCC3)c(Cl)c2)c(C)o1,2.8µM,?,?,-,6.7µM
COc1cccc(C(=O)O/N=C(\N)c2ccncc2)c1OC,0,0,?,0,?
Cn1ncc(Cl)c1C(=O)Nc1ccc2c(c1)OCO2,0,0,0,-,0
Cc1cc(=O)[nH]c(N/N=C/c2ccc(F)cc2)n1,0,0,0,-,?
O=c1oc2ccccc2cc1-c1nc(-c2cccs2)no1,-,-,-,-,0.601µM
CCOC(=O)c1cc(C)n(CC2CCC(C(=O)Nc3ccc(OCC)cc3)CC2)c1C (stereo not given),-,-,-,-,0
C/C(=N\Nc1nccnc1Cl)c1ccc(Cl)c(Cl)c1,0,0,0,-,21µM
Cc1c(CCC(=O)N2CCC(C(=O)O)CC2)c(=O)oc2cc3oc4c(c3cc12)CCCC4,0,0,0,-,10.7µM
CN1CCC2(CC1)CCN(C(=O)c1ccncc1)CC2,-,-,-,0,-
COc1ccc(NC(=S)N/C(=N/CS(=O)(=O)c2ccccc2)c2ccccc2)cc1,?,2.8µM,?,0,2.7µM
CC(=O)Nc1ccc(S(=O)(=O)N(C)CC(=O)OC(C)C(=O)NC2CCCCC2)cc1 (stereo not given),0,0,0,-,0
Nc1ccc(N=Nc2ccccc2)c2ccccc12,0,?,0,-,17µM
Fc1ccc(/C=N/Nc2nc3ccccc3[nH]2)cc1F,0,?,0,0,12µM
CSCCC(NS(=O)(=O)c1ccc(C)cc1)C(=O)NCC(C)(C)N1CCOCC1 (stereo not given),0,0,0,-,0
O=C1C2=C(Nc3ccccc3SC2c2ccc(C(F)(F)F)cc2)c2ccccc21 (stereo not given),-,-,-,0,0
Cc1ccc(C)c(NC(=O)c2ccccc2O)c1,?,0,0,0,17µM
CCn1c(C)nc2cc(C(=O)NNC(=O)Nc3ccc(Cl)cc3)ccc21,1.4µM,?,0,0,0
COc1ccc(-n2c(C)cc(C(=O)Cn3nc(C(=O)O)c4ccccc4c3=O)c2C)cc1,0,0,0,0,24µM
CC1CCc2c(sc3ncnc(SCC(=O)Nc4ccc(C(=O)O)cc4)c23)C1 (stereo not given),0,0,0,-,?
CN(CC(=O)Nc1c(Cl)cccc1Cl)C(=O)c1cccn1C,0,0,0,-,0
Cc1cccc(NC(=O)C(Cc2ccccc2)NS(=O)(=O)c2ccc3c(c2)c(=O)n(C)c(=O)n3C)c1 (stereo not given),-,-,-,0,0
O=S(=O)(Cc1nc2ccccc2s1)c1ccccc1,3.2µM,2µM,4.6µM,14µM,12µM
Nc1ccc(C(=O)Nc2cccc(N)c2)cc1,?,?,0,-,21µM
CC(=O)c1ccc(NC(=O)c2cc3ccccc3o2)cc1,0.63µM,1µM,2.6µM,-,?
COc1ccc(C(=O)C[n+]2cccc3cc(OC)ccc32)cc1,0,0,0,-,0
SMILES,Rab9 promoter act,NPC1 promoter act,ELG1 genotox,SMN2 splice up,FLuc counter
CC(NC(=O)c1cc2ccccc2o1)c1ccccc1 (stereo not given),0,0,0,-,0
COc1ccc(/C=C(/NC(=O)c2ccco2)C(=O)N2CCCCCC2)cc1OC,0,0,0,-,0
CCn1cc(C(=O)OCC(=O)c2cc(C)n(-c3ccccc3F)c2C)c(=O)c2ccc(C)nc21,0,0,0,0,?
CCn1ccc(C(=O)NC2=NCCS2)n1,0,0,0,0,0
Cc1ccc(NC(=O)O/N=C/c2ccc(N(C)C)cc2)cc1,0,?,0,-,12µM
CCOC(=O)C1CCN(c2nc(N)c3c(N)nc(SCC(=O)O)cc3c2C#N)CC1,0,0,0,-,17µM
COc1cc(/C=N/NC(=O)c2ccccn2)ccc1OC(=O)c1ccc(Br)cc1,0,?,?,-,0
Cc1ccccc1-c1nc2sc(-c3ccccc3)cc2c(=O)o1,0,0,0,0,4.78µM
Cc1cc(C)nc(NC(=O)c2cc(-c3ccc4c(c3)OCO4)nc3ccccc23)c1,0,0,0,-,?
c1ccc(N2CCN(c3cnc4ccccc4n3)CC2)cc1,1.1µM,1.6µM,0,3.5µM,3.4µM
CC(C)n1cnnc1SCC(=O)NCC(=O)Nc1ccc(F)cc1,0,0,0,-,0
O=[N+]([O-])c1cccc(Cl)c1,-,-,-,0,-
Cc1cccc(NC(=O)c2cnn3ccccc23)c1C,?,?,0,-,?
